Experimental data: PubChem BioAssay (NCATS)
Inconclusive results are not listed. Calls of active or inactive are those of the source. Unless noted, calls come from the whole dose curve; as a rule, active = well fitted curve in either direction with a large enough effect (not every such curve was filed as active); inconclusive = small, poorly fitted or top-dose-only effect, or another doubt; inactive = flat fitted curve, though single readings scatter.

Experiments:
[1] = molecular target: Lysosomal acid glucosylceramidase (Homo sapiens) (UniProt P04062); assay: Glucocerebrosidase-p2 (AID 348; in the data active = potency below about 10 µM; note: potency is the fitted concentration of half-maximal effect); settings: purified GBA, blue fluorogenic substrate, 40 min
Chain of Lysosomal acid glucosylceramidase (Homo sapiens) (P04062 whole entry, looked up): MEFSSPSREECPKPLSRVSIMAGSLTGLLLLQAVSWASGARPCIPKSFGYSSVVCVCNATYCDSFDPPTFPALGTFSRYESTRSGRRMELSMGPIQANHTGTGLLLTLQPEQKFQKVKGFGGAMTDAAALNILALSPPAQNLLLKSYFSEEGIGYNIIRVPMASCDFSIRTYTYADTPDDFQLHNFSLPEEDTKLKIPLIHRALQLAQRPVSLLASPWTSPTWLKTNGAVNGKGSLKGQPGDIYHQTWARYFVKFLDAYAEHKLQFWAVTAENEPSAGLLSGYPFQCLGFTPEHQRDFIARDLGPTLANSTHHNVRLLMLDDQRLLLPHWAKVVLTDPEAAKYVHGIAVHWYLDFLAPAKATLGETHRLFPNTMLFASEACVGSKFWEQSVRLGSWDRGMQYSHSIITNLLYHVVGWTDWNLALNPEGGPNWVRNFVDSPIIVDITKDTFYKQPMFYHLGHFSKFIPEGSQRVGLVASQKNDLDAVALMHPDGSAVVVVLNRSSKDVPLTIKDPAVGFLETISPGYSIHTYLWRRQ
How it was run: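 Normal human glucocerebrosidase (0.2 nM) with blue fluorogenic substrate (80 uM final) in citrate/phosphate pH 5.9 with 10mM sodium taurocholate, 0.01% tween-20; 40 min RT, NaOH/glycine stop; fluorescence Ex 365/Em 440; AC50 from a titration from 0.6 nM upwards.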

[2] = AP1 Signaling Pathway (AID 357); settings: ME-180 AP-1-bla reporter, EGF-induced, beta-lactamase ratio, 5 h; at 7.69 µM (top of the series) unless noted;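 note: ME-180 reporter cells stimulated with EGF at its EC50 level; % is set by controls: 0 for no effect and ±100 for the full control effect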
How it was run: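 A ratiometric CCF4 readout (405 nm excitation; 460 and 530 nm emission) quantified AP-1-driven beta-lactamase in ME-180 cells after 5 h with compound and EC50 EGF; AC50 values were derived for activators and inhibitors.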

[3] = molecular target: Glucocorticoid receptor (Homo sapiens) (UniProt P04150); assay: GR-GFP Redistribution (AID 450;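 active = compounds whose dose series gives a full or clear partial fitted curve of increased nuclear translocation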; note: potency is the fitted concentration of half-maximal effect); settings: U2OS GR-GFP nuclear translocation, laser cytometry, 2 h
Chain of Glucocorticoid receptor (Homo sapiens) (P04150 whole entry, looked up, the tested form may be a part): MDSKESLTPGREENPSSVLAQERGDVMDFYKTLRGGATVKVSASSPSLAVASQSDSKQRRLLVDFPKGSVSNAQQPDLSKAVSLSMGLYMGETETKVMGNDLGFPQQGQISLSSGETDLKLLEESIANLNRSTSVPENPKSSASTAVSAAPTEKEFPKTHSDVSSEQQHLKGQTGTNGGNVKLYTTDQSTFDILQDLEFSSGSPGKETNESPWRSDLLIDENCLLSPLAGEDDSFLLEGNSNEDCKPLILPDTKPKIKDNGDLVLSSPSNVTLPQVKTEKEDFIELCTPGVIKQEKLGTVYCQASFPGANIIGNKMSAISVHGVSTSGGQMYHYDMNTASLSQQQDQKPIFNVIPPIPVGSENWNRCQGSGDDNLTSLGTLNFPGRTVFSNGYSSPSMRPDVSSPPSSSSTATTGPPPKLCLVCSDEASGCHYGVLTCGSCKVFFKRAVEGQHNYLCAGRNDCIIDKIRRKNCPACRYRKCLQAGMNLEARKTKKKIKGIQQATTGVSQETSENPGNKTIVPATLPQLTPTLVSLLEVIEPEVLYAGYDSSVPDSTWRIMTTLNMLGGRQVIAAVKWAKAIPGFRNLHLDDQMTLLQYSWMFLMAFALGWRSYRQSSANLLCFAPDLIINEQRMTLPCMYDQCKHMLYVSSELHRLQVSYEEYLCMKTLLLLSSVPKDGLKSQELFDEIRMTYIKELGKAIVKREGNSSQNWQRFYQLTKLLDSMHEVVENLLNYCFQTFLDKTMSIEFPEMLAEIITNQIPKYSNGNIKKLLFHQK

[4] = molecular target: Glucocorticoid receptor (Homo sapiens) (UniProt P04150); assay: GR-EFC Redistribution (AID 451; calls by dose curve; note: potency is the fitted concentration of half-maximal effect); settings: CHO-K1 GR-EFC translocation, beta-gal luminescence, 2 h
How it was run: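 Translocation of GR-ED fusion to nuclear EA restores b-gal, read by luminescence after 1 h room-temperature detection. Engineered CHO-K1 biosensor cells, 1,000/well, exposed 2 h at 37 C to titrations up to 46 uM final.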

[5] = molecular target: Mitogen-activated protein kinase 10 (Mus musculus) (UniProt Q61831); assay: JNK3 AlphaScreen Assay (AID 530); settings: JNK3 lysate, c-Jun phosphorylation; series mostly up to 11.4 µM;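 note: kinase came from lysate of stimulated human HepG2 cells; signal reports phosphorylation of biotinylated GST-cJun 1-79 at Ser73 with 10 µM ATP; % is set by controls: 0 for no effect and ±100 for the full control effect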
How it was run: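 Kinase buffer: 20 mM Tris-HCl pH 7.6, 10 mM MgCl2, 1 mM DTT, 0.1 mM Na3VO4, 0.01% Tween-20; ATP 10 uM. Substrate biotin-GST-cJun(1-79), enzyme from activated HepG2 lysates. Detection by Ser73 phospho-antibody AlphaScreen.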

[6] = molecular target: 3',5'-cyclic-AMP phosphodiesterase 4B (Homo sapiens) (UniProt Q07343); assay: qHTS Assay for Inhibitors of PDE-IV (AID 607; active = well fitted activation curve with a large enough effect in the main read-out, with a control signal flat, not every such curve was filed as active; note: % of control where 0% means no effect); settings: HEK293 ACTOne CNG channel cells, membrane potential fluorescence; series mostly up to 22.9 µM
Chain of 3',5'-cyclic-AMP phosphodiesterase 4B (Homo sapiens) (Q07343 whole entry, looked up): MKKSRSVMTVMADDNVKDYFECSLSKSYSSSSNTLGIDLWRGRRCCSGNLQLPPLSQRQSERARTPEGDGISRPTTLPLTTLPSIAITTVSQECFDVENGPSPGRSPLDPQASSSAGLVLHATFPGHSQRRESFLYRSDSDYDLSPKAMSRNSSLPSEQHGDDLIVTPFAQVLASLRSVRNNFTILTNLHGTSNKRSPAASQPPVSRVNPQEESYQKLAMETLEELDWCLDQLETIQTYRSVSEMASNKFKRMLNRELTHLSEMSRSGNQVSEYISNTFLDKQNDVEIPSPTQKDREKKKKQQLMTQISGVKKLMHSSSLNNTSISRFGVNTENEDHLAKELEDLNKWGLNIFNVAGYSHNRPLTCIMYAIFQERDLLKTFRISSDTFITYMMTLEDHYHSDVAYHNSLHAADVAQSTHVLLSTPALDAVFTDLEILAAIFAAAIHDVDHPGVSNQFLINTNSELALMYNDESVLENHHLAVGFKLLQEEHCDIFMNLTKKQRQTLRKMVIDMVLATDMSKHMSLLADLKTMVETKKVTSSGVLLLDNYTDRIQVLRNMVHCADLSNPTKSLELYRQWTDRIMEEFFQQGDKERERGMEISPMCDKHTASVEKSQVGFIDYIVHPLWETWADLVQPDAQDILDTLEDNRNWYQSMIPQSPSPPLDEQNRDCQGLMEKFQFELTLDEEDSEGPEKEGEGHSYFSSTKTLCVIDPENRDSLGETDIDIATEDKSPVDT
How it was run: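 Cell-based read-out of cAMP via a modified cyclic nucleotide-gated channel and membrane potential dye (535/590 nm) in HEK293 cells expressing PDE4 endogenously. Compounds tested up to 22.9 uM final; 100 uM RO 20-1724 reference.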

[7] = molecular target: Cytochrome P450 2C9 (Homo sapiens) (UniProt P11712); assay: qHTS Assay for Inhibitors and Substrates of Cytochrome P450 2C9 (AID 883; active = well fitted curve in the direction sought with a large enough effect; an effect the other way counts as inactive or inconclusive; note: % is set by controls: 0 for no effect and ±100 for the full control effect; nearly all actives have a fitted effect of over 60% in size); settings: recombinant CYP2C9, luciferin-H luminescence, 60 min; series mostly up to 11.4 µM
Chain of Cytochrome P450 2C9 (Homo sapiens) (P11712 whole entry, looked up): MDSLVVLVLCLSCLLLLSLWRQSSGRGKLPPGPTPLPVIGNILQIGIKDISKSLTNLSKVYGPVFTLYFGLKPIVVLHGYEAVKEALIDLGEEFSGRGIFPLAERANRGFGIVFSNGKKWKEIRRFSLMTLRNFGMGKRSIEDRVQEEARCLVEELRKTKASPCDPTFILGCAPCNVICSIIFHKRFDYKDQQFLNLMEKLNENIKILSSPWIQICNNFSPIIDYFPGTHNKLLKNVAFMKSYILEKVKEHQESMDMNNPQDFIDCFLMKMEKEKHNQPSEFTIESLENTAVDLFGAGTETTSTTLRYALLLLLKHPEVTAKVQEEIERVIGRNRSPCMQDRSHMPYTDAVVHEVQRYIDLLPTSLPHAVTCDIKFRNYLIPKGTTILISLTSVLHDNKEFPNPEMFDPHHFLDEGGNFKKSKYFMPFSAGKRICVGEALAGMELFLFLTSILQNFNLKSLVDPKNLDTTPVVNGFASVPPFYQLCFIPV
How it was run: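 Turnover of Luciferin-H (100uM, KM) by 10nM human CYP2C9 was measured over 60 min at 37C with NADPH regeneration; inhibitors and some substrates reduce luminescence. Data normalized to sulphaphenazole 57uM.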

[8] = molecular target: Cytochrome P450 3A4 (Homo sapiens) (UniProt P08684); assay: qHTS Assay for Inhibitors and Substrates of Cytochrome P450 3A4 (AID 884; active = well fitted curve in the direction sought with a large enough effect; an effect the other way counts as inactive or inconclusive; note: % is set by controls: 0 for no effect and ±100 for the full control effect; nearly all actives have a fitted effect of over 50% in size); settings: recombinant CYP3A4, Luciferin-PPXE luminescence; series mostly up to 57.1 µM
Chain of Cytochrome P450 3A4 (Homo sapiens) (P08684 whole entry, looked up): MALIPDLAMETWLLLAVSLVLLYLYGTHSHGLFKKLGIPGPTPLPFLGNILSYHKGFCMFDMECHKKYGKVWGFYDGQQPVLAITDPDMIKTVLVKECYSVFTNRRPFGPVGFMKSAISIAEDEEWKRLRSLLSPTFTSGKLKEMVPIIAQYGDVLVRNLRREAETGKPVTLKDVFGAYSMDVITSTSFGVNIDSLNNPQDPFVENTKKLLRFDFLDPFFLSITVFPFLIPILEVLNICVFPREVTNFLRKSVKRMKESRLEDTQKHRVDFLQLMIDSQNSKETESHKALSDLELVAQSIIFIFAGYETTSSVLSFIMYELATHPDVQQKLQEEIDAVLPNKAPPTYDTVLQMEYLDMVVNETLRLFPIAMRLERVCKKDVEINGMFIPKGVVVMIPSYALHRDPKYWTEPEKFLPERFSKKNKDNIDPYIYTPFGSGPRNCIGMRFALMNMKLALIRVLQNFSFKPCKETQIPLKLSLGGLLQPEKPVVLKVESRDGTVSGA
How it was run: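 Luminescent readout of luciferin produced by CYP3A4 (20 nM) dealkylation of Luciferin-PPXE, 25 uM (its KM). NADPH-driven reaction ran 60 min at RT after 10 min compound preincubation; data scaled to 57 uM ketoconazole as 100% inhibition.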

[9] = molecular target: Cytochrome P450 2D6 (Homo sapiens) (UniProt P10635); assay: qHTS Assay for Inhibitors and Substrates of Cytochrome P450 2D6 (AID 891; active = well fitted curve in the direction sought with a large enough effect; an effect the other way counts as inactive or inconclusive;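 note: luciferin methyl ether substrate demethylated by CYP2D6 with NADPH regeneration; % is set by controls: 0 for no effect and ±100 for the full control effect; nearly all actives have a fitted effect of over 60% in size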); settings: recombinant CYP2D6, luciferin-ME EGE luminescence; series mostly up to 11.4 µM
Chain of Cytochrome P450 2D6 (Homo sapiens) (P10635 whole entry, looked up): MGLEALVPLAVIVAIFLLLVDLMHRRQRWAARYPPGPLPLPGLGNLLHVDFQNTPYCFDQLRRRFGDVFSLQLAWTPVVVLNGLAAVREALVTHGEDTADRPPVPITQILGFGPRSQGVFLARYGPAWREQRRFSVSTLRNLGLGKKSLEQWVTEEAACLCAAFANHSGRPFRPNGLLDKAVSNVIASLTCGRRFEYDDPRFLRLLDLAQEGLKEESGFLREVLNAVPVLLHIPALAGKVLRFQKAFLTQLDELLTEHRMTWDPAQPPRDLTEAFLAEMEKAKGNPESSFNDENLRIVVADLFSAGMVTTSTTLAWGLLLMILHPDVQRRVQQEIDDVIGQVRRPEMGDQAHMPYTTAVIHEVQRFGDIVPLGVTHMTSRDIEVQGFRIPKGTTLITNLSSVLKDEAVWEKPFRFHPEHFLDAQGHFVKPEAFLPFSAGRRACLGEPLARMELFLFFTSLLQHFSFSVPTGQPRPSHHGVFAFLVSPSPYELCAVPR
How it was run: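 Luminescent read-out of luciferin formed by 5 nM human CYP2D6 demethylating 30 uM Luciferin-ME EGE (Km level) over 60 min at room temperature after NADPH regeneration addition. Data normalized to full inhibition by 1.43 uM quinidine.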

[10] = molecular target: Cytochrome P450 2C19 (Homo sapiens) (UniProt P33261); assay: qHTS Assay for Inhibitors and Substrates of Cytochrome P450 2C19 (AID 899; active = well fitted curve in the direction sought with a large enough effect; an effect the other way counts as inactive or inconclusive; note: nearly all actives have a fitted effect of over 60% in size; note: potency is the fitted concentration of half-maximal effect; for activity, negative = inhibition: % is set by controls: 0 for no effect and ±100 for the full control effect); settings: recombinant CYP2C19, luciferin-H EGE luminescence; series mostly up to 11.4 µM
Chain of Cytochrome P450 2C19 (Homo sapiens) (P33261 whole entry, looked up): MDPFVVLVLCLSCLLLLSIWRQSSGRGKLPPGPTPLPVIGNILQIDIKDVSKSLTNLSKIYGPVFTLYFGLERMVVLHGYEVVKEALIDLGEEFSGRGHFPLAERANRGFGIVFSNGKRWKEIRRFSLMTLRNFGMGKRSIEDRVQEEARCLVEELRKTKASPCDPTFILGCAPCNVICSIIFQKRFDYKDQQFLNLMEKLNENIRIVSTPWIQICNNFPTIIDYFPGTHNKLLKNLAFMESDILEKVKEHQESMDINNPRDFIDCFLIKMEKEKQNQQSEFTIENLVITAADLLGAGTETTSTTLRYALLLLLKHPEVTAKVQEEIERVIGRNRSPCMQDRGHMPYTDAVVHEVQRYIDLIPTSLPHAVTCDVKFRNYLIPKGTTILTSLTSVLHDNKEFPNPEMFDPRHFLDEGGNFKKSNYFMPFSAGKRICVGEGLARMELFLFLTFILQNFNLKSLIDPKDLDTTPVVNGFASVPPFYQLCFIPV
How it was run: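 Reactions contain 5nM enzyme, 10uM Luciferin-H EGE (KM) and 50mM KPO4; compound preincubates 10 min at 37C, NADPH regeneration starts turnover for 60 min. Luminescence after detection reagent gives activity.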

[11] = Stat Signaling Pathway (AID 446); settings: ME-180 SIE beta-lactamase reporter, IL-6 stimulated, 5 h; at 7.69 µM (top of the series) unless noted;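 note: ME-180 cervical cancer cells given 40 pM IL-6 alongside compound; SIE-controlled beta-lactamase reporter measured as 460/530 nm FRET emission ratio; % is set by controls: 0 for no effect and ±100 for the full control effect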
How it was run: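 FRET read-out (405 nm excitation, 460/530 nm emission) of a beta-lactamase reporter under a STAT-inducible element in ME-180 cervical carcinoma cells. Cells with compound receive 40 pM IL-6 for 5 h. Values are normalised to AC90 stimulation and AC90 JAK-inhibitor controls.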

[12] = Confirmation and Secondary Assay for Modulators of Hemoglobin Beta Chain Splicing at IVS2 654 locus (AID 910; active = well fitted curve in the direction sought with a large enough effect; an effect the other way counts as inactive or inconclusive;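 note: HeLa cells stably carrying EGFP split by mutant beta-globin IVS2-654 intron; per-well total GFP intensity by laser scanning cytometry after 2-day treatment; % of control where 0% means no effect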); settings: HeLa EGFP-654 splicing reporter, GFP fluorescence, 48 h; series mostly up to 38.3 µM
How it was run: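 Readout: per-well total peak green fluorescence (488 nm ex, 500–520 nm em) from objects 5–250 µm, reflecting correct splicing of an EGFP-654 reporter. Compounds were applied for 2 days at 37 °C to overnight-plated HeLa EGFP-654 cells; controls were DMSO and 500 nM IVS2-654 PNA.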

[13] = qHTS Assay for Identification of Small Molecule Agonists for Hypoxia Response Element Signaling Pathway (AID 914; active = well fitted activation curve with a large enough effect in the signal ratio, with a control signal flat, not every such curve was filed as active; the % refers to the signal ratio; note: % of control where 0% means no effect); settings: ME-180 (cervical carcinoma) HRE-bla reporter, beta-lactamase ratio, CoCl2, 17 h; activation: hits give high values
How it was run: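 HRE-bla ME-180 cells with beta-lactamase reporter under hypoxia response element, compounds with EC50 CoCl2 for 17 hours at 37 C. CCF4 substrate, 460nm/530nm emission ratio gave %Activity; AC50 from titration series.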

[14] = molecular target: Cytochrome P450 3A4 (Homo sapiens) (UniProt P08684); assay: qHTS Assay for Activators of Cytochrome P450 3A4 (AID 885; active = well fitted curve in the direction sought with a large enough effect; an effect the other way counts as inactive or inconclusive; note: nearly all actives have a fitted effect of over 65% in size); settings: recombinant CYP3A4, Luciferin-PPXE luminescence, 60 min; series mostly up to 11.4 µM
How it was run: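 Luminescent readout of luciferin formed from 25 uM Luciferin-PPXE (KM level) by 20 nM CYP3A4 in 200 mM KPO4, with 60 min NADPH-driven reaction at room temperature after 10 min compound exposure. Ketoconazole (57 uM) defined 100% inhibition.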

c1ccc(CNCCN2CCNCC2)nc1
inactive: Potency [1] > 11.4 µM | activity change, negative = inhibition [2] 4.86% | Potency [3] > 46 µM | Potency [4] > 9.22 µM | Potency [5] | Potency [6] | Potency [7] | activity change, negative = inhibition [8] -5.12% [at 11.4 µM] | Potency [9] | Potency [10]

c1ccc2c[n+](CCCC[n+]3ccc4ccccc4c3)ccc2c1
inactive: Potency [1] > 11.4 µM | activity change, negative = inhibition [2] 9.12% | activity, negative = inhibition [11] -5.69% | Potency [3] > 46 µM | Potency [5] | Potency [6]

Cc1cccc(CNc2nc(-c3ccc(C(=O)N(C)C)cc3)nc3ccccc23)c1
inactive: Potency [1] > 11.4 µM | activity change, negative = inhibition [2] -29.6% | activity, negative = inhibition [11] -18.6% | Potency [3] > 46 µM | Potency [4] > 46 µM | Potency [5] | outcome [12]

O[C@@H](c1cc(-c2ccc(Cl)cc2)nc2ccccc12)[C@@H]1CCCCN1
inactive: Potency [1] > 11.4 µM | activity change, negative = inhibition [2] -7.25% | activity, negative = inhibition [11] -6.67% | Potency [4] > 9.22 µM | Potency [5] | Potency [6]

Cc1c(Cl)cc(C(C)(C)C)c(O)c1Cc1c(C)c(Cl)cc(C(C)(C)C)c1O
inactive: Potency [1] > 11.4 µM | activity change, negative = inhibition [2] 10.4% | Potency [3] > 46 µM | Potency [4] > 9.22 µM | Potency [5] | Potency [6]

O=C(CCN1CCCCC1)c1csc2ccccc12
inactive: Potency [1] > 11.4 µM | activity change, negative = inhibition [2] -4.73% | activity, negative = inhibition [11] -9.72% | Potency [3] > 46 µM | Potency [4] > 9.22 µM | Potency [5] | Potency [6] | activation [13] -7.69%

O=C1c2ccccc2-c2ccc(N(Cc3ccc(Br)cc3)Cc3ccc(Br)cc3)cc21
inactive: Potency [1] > 11.4 µM | activity change, negative = inhibition [2] -16.3% | activity, negative = inhibition [11] 4.89% | Potency [3] > 46 µM | Potency [4] > 9.22 µM | Potency [6]

COC(=O)c1ccc(CCc2cc(O)ccc2O)cc1
active: Potency [10] 3.16 µM
inactive: Potency [1] > 11.4 µM | activity change, negative = inhibition [2] -7.43% | activity, negative = inhibition [11] -16.8% | Potency [3] > 46 µM | Potency [4] > 9.22 µM | Potency [5] | Potency [6] | Potency [14]
